# Data reported in PubChem BioAssay AID1835 (Johns Hopkins Ion Channel Center, 2009).
# Hit rate of the full screen: of about 2,400 compounds, about 750 (31%) were called active.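 The calls were made as follows: active = median signal gain over dofetilide-blocked control wells reaching their mean plus 3 SD, so readout 1 at least 0; inactive = the rest.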 Some of the results follow.
# Biological target: Voltage-gated inwardly rectifying potassium channel KCNH2 (Homo sapiens) (UniProt Q12809)
# Assay: modulators restoring hERG flux under dofetilide – cell-based, thallium flux, duplicate retest, dofetilide IC70, confirmation (AID 1835)
# Conditions: hERG cell line, FluxOR thallium flux, dofetilide-blocked; at 10 µM; stronger effect = higher value
# Sequence of Voltage-gated inwardly rectifying potassium channel KCNH2 (Homo sapiens) (Q12809 whole entry, looked up): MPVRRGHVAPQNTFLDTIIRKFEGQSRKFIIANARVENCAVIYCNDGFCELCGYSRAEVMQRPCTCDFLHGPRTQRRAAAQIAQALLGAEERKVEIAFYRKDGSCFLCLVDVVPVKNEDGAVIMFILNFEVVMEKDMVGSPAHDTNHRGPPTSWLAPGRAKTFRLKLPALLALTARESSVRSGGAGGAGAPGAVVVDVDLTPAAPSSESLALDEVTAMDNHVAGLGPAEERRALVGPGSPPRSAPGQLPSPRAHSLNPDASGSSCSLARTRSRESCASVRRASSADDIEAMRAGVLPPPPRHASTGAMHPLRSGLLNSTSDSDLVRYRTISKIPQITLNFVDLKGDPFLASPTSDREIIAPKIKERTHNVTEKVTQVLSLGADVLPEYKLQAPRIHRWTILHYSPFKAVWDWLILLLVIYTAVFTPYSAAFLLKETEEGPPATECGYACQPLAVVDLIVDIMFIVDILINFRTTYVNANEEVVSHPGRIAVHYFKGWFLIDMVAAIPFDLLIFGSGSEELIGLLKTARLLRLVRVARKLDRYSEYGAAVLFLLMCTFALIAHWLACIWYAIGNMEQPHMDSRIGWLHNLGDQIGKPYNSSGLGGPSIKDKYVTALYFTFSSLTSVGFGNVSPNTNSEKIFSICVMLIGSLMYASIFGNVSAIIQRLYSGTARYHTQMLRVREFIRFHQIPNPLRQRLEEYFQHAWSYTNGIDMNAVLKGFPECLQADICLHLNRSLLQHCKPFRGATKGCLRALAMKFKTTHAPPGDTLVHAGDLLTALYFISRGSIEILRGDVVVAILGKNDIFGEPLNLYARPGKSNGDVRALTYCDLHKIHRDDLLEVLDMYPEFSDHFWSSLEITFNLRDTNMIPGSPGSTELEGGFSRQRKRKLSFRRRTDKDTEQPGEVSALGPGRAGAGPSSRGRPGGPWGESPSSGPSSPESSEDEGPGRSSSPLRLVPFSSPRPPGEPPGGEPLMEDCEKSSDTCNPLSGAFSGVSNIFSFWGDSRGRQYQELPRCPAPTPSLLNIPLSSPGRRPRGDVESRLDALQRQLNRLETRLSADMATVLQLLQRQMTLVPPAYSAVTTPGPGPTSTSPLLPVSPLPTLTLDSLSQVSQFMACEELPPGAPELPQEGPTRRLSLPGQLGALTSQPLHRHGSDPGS
row,SMILES,"activity increase over dofetilide control, less the hit threshold"
1,O=C(NCc1ccco1)c1ccc(OCC2CCCO2)cc1 (centres undefined),-22% (inactive)
2,CCN(CC)c1ccc(NC(=S)NC(=O)c2cccs2)cc1,8% (active)
3,COC(=O)c1sc(NC(=S)NC(=O)c2ccccc2C)nc1C,26% (active)
4,Cc1ccc(C(=O)NNC(=S)NC(=O)c2ccccc2)cc1,-40% (inactive)
5,Fc1cccc2sc(Nc3nnc(-c4ccco4)o3)nc12,3% (active)
6,O=C(N/N=C/c1cccs1)C(=O)Nc1cccc(Cl)c1,-6% (inactive)
7,CC(C)OC(=O)c1c(NS(=O)(=O)c2ccccc2)sc2c1CCCC2,37% (active)
8,CCOP(=O)(OCC)C(NC(=O)c1ccc(OC)c(OC)c1)c1ccccc1 (centres undefined),-14% (inactive)
9,Cn1nc(C(=O)Nc2ccc3c(c2)OCO3)c2ccccc2c1=O,-16% (inactive)
10,COc1ccc(-n2c(SCc3ccccn3)nc3c(c2=O)SCC3)cc1OC,3% (active)
11,Cc1cccc(OCC(=O)NCc2nc(-c3ccccc3)no2)c1,-13% (inactive)
12,C=CCNC(=O)c1ccccc1NC(=O)COc1ccc(OC)cc1,-2% (inactive)
13,Cc1nc2n(n1)CC(O)CS2 (centres undefined),-14% (inactive)
14,Cc1cc([N+](=O)[O-])c(C)cc1-c1ccc(/C=N/NC(=O)Cn2nnnc2N)o1,0% (active)
15,COc1cccc(/C=N/NC(=O)CSc2ccccc2C)c1O,-5% (inactive)
16,CCOC(=O)C1=C(Cc2ccc(C)cc2)C(=O)c2ccccc2C1=O,17% (active)
17,CN1C(=O)NC(c2cccc([N+](=O)[O-])c2)C2=C1CC(C)(C)CC2=O (centres undefined),-14% (inactive)
18,COc1ccc(-c2cc(=O)oc3cc(OCC(C)=O)ccc23)cc1,-27% (inactive)
19,C=CCNC(=S)Nc1sc2c(c1C(=O)OCC)CC(C(C)C)OC2 (centres undefined),-4% (inactive)
20,CCCNC(=O)N(C)c1nncnc1C(=O)NC,-7% (inactive)
21,CCn1cc(C(=O)NCCN(C)C)c(=O)c2cc(F)c(N3CCN(C)CC3)cc21,-17% (inactive)
22,O=C(COc1coc(CN2CCc3ccccc3C2)cc1=O)Nc1cccc(Cl)c1,-17% (inactive)
23,CCCCn1nc(NC(=O)COC)c2cc3ccc(C)cc3nc21,-22% (inactive)
24,CCOC(=O)c1c(C)oc2cc(Br)c(OC)cc12,-2% (inactive)
25,COc1ccc(OC)c(NC(=O)COC(=O)c2ccc(-n3cnnn3)cc2)c1,-10% (inactive)
26,COc1nccnc1NS(=O)(=O)c1ccc(NC(=S)NC(=O)c2ccccc2F)cc1,-17% (inactive)
27,O=C(NC(=S)Nc1ccccc1Br)c1ccco1,-1% (inactive)
28,CN1C(=O)/C(=N/OC(=O)c2ccccc2)c2ccccc21,3% (active)
29,CC(C)(C)c1cc(-c2n[nH]c(=S)n2-c2ccccc2F)n[nH]1,7% (active)
